From ChEMBL document CHEMBL1961873, “Compounds: GSK PKIS; Assays: Nanosyn kinase panel” (2012)

Assays:
[1] = target: CDK3/Cyclin E (Homo sapiens) (UniProt P24864+Q00526); details: at 1 µM;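 also: each figure is a mean percent inhibition of the CDK3/cyclin E complex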
[2] = target: Cyclin-dependent kinase 4 (Homo sapiens) (UniProt P11802); details: at 0.1 µM
[3] = target: Cyclin-dependent kinase 4 (Homo sapiens) (UniProt P11802); details: at 1 µM
[4] = target: Cyclin-dependent kinase 5 (Homo sapiens) (UniProt Q00535); details: at 0.1 µM
Chain of Cyclin-dependent kinase 5 (Homo sapiens) (Q00535 whole entry, looked up): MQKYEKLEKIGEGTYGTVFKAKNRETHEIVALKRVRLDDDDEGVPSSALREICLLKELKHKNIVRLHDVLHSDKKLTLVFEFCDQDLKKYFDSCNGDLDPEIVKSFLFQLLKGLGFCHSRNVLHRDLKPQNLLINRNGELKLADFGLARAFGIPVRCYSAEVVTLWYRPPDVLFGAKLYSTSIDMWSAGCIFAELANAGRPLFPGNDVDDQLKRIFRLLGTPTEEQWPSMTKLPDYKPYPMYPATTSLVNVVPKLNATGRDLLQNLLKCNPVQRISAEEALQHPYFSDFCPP

[5] = target: Cyclin-dependent kinase 5 (Homo sapiens) (UniProt Q00535); details: at 1 µM
[6] = target: Cyclin-dependent kinase 6 (Homo sapiens) (UniProt Q00534); details: at 0.1 µM
Chain of Cyclin-dependent kinase 6 (Homo sapiens) (Q00534 whole entry): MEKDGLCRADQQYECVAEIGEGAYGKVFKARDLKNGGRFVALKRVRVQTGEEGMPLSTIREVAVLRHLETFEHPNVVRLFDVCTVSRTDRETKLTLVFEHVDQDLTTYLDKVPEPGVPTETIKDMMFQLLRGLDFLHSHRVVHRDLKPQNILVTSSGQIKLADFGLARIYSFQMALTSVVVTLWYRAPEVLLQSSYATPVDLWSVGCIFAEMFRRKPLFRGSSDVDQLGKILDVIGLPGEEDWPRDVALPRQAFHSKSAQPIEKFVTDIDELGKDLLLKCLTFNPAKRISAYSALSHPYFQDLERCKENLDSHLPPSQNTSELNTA

[7] = target: Cyclin-dependent kinase 6 (Homo sapiens) (UniProt Q00534); details: at 1 µM
[8] = target: Dual specificity protein kinase CLK2 (Homo sapiens) (UniProt P49760); details: at 0.1 µM
Chain of Dual specificity protein kinase CLK2 (Homo sapiens) (P49760 whole entry, looked up): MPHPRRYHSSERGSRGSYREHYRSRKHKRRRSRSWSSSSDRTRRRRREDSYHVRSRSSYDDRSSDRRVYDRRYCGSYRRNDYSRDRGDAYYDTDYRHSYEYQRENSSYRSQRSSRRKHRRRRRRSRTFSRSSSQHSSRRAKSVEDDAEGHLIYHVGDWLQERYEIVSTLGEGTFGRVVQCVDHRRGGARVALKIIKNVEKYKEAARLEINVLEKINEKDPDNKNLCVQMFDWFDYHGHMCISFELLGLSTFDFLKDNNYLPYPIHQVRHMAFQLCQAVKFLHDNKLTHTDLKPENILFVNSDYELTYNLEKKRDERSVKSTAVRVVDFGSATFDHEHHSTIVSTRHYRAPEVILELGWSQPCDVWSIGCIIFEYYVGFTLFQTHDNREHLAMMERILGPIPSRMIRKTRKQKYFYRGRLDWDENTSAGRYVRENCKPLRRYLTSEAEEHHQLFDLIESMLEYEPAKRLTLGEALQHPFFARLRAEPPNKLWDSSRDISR

[9] = target: Dual specificity protein kinase CLK2 (Homo sapiens) (UniProt P49760); details: at 1 µM
[10] = target: Dual specificity protein kinase CLK3 (Homo sapiens) (UniProt P49761); details: at 0.1 µM
Chain of Dual specificity protein kinase CLK3 (Homo sapiens) (P49761 whole entry, looked up): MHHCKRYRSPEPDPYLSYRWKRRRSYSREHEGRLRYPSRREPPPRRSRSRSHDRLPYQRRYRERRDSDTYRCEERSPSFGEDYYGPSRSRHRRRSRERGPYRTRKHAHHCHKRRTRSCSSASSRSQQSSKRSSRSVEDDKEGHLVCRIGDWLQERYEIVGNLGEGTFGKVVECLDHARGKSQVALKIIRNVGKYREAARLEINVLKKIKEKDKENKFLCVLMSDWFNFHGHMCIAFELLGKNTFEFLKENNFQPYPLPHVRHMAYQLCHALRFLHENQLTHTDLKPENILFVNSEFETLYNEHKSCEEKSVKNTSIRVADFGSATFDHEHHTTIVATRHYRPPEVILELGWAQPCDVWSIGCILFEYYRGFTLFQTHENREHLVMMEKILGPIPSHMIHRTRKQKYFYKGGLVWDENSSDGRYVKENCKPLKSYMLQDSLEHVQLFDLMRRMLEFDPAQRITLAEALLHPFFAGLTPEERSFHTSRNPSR

Chain of Cyclin-dependent kinase 4 (Homo sapiens) (P11802 whole entry): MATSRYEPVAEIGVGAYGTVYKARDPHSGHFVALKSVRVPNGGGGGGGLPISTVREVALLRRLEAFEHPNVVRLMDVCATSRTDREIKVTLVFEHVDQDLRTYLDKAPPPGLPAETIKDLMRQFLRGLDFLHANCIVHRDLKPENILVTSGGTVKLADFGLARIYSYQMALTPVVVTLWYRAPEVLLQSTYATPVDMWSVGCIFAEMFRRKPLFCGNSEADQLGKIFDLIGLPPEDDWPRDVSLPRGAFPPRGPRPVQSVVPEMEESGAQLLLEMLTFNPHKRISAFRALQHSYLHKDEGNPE
Chain of CDK3/Cyclin E (Homo sapiens) (P24864 whole entry, looked up): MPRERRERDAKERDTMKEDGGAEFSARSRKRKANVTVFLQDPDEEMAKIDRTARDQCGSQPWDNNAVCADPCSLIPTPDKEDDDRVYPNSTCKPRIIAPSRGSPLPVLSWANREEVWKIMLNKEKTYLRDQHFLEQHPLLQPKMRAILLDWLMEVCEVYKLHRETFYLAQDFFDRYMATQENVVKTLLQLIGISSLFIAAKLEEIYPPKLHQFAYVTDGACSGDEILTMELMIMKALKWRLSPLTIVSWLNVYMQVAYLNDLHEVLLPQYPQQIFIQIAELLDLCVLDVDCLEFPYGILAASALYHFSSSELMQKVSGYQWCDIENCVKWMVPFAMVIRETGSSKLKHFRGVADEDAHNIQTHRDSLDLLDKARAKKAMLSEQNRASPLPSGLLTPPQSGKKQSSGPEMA
Chain of CDK3/Cyclin E (Homo sapiens) (Q00526 whole entry, looked up): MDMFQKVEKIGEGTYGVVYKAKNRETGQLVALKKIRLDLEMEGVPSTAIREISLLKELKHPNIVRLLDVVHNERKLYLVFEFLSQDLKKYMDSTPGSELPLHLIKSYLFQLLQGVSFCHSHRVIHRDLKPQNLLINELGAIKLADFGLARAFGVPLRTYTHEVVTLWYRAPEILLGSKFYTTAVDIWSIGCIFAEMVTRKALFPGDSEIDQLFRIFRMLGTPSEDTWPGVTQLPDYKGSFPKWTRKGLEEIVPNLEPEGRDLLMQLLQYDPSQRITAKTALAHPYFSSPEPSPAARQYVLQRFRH

| SMILES | inhibition [1] | inhibition [2] | inhibition [3] | inhibition [4] | inhibition [5] | inhibition [6] | inhibition [7] | inhibition [8] | inhibition [9] | inhibition [10] |
| --- | --- | --- | --- | --- | --- | --- | --- | --- | --- | --- |
| CC(C)(CO)CNC(=O)c1ccc2c(c1)/C(=N/Nc1ccc(S(N)(=O)=O)cc1)C(=O)N2 | 88.5% | 13.6% | 54.6% | 40.6% | 75.1% | 9.84% | 59.1% | 11.8% | 61.9% | -0.48% |
| Clc1ccc(-c2nn3ncccc3c2-c2ccnc(Nc3ccccc3)n2)cc1 | -0.36% | 1.45% | 2.58% | 0.66% | 1.41% | 1.16% | 4.53% | -0.96% | 1.58% | 1.63% |
| Nc1nc(-c2ccc(F)cc2)c(-c2ccc3ncccc3n2)s1 | 1.75% | 6.95% | 9.34% | 4.02% | 7.28% | 4.34% | 7.53% | 2.98% | 8.8% | 3.31% |
| c1ccc(COc2ccc(Nc3ncnc4ccc(-c5ccco5)cc34)cc2)cc1 | -1.75% | -0.08% | 2.95% | 0.18% | 1.53% | -2.29% | -1.6% | 0.31% | -0.79% | -0.79% |
| O=C(Nc1n[nH]c2cc(-c3ccc(F)cc3)ccc12)C1CC1 | 2.42% | 2.64% | 6.92% | 0.56% | 3.03% | -1.47% | 24.6% | 0.75% | 0.48% | 1.11% |
| COc1ccc(-c2nn3ncccc3c2-c2ccnc(Nc3ccc4c(c3)OCCO4)n2)cc1 | -2.16% | -0.27% | 2.65% | -0.08% | 2.41% | -4.12% | -0.81% | 0.37% | 0.98% | -0.22% |
| Fc1ccc(-c2nn3ncccc3c2-c2ccnc(Nc3ccc4c(c3)OCCO4)n2)cc1 | -2.65% | 1.89% | 1.86% | 0.45% | 0.21% | -2.15% | 2.72% | 1.15% | 1.21% | 1.15% |
| CCN1CCC(CC(=O)Nc2n[nH]c3nnc(-c4cccc(F)c4F)cc23)CC1 | 2.37% | 5.41% | 32.5% | 1.05% | 7.07% | -1.17% | 17.4% | 5.35% | 29.9% | -0.51% |
| COc1ccc(-c2cc3c(N)ncnc3o2)cc1 | 1.68% | 0.18% | 3.35% | 1.53% | 5.3% | -1.4% | 2.82% | 0.46% | 2.78% | 0.59% |
| Cc1cccc2c1NC(=O)/C2=N\Nc1ccc(S(N)(=O)=O)cc1 | 2.03% | 3.28% | 5.14% | 0.68% | 2.95% | 5.03% | 10.7% | 1.48% | 2.98% | 1.44% |
| CS(=O)(=O)CCNCc1coc(-c2ccc3ncnc(Nc4ccc(OCc5ccccc5)cc4)c3c2)c1 | -1.98% | 1.27% | 3.49% | 0.65% | 2.1% | 0.39% | 3.6% | 3.24% | 1.86% | -0.2% |
| CC1=C(C(=O)Nc2cc(Cl)c3[nH]ncc3c2)C(c2ccc(C(F)(F)F)cc2)CC(=O)N1 (stereo not given) | 0.3% | 2.42% | 3.48% | 0.48% | 1.62% | -4.7% | -0.24% | 1.17% | 4.84% | 1.15% |
| CC(=O)NCc1cccc(C#Cc2cncnc2Nc2ccc(OCc3cccc(F)c3)c(Cl)c2)c1 | -1.44% | 1.51% | 5.22% | 1.7% | 5.29% | -2.35% | 5.05% | 1% | -0.78% | 0.32% |
| CCCN(CCS(C)(=O)=O)Cc1ccc(-c2ccc3ncnc(Nc4ccc(OCc5cccc(F)c5)c(Cl)c4)c3c2)o1 | -1.26% | 1.25% | 5.06% | 2.08% | 6.83% | 1.99% | 7% | 1.46% | 0.75% | 1.51% |
| c1ccc(-c2nc3n(c2-c2ccc4c(c2)OCO4)CCC3)nc1 | 0.43% | 2.02% | 2.7% | 0.64% | 1.86% | -1.72% | 3.55% | 0.44% | -1.18% | 3.62% |
| Cc1ccc(O)cc1Nc1ccnc2cc(-c3ccccn3)ccc12 | -0.7% | 3.48% | 4.45% | 0.73% | 1.9% | 1.92% | 4.31% | 1.89% | 3.5% | 2.09% |
| Nc1ncc(-c2cccc(S(N)(=O)=O)c2)c2scc(-c3ccc(F)c(Cl)c3)c12 | -4.84% | 1.97% | 3.55% | 1.01% | 2.29% | -0.13% | 1.9% | 2.7% | -0.72% | 1.16% |

| SMILES | inhibition [1] | inhibition [2] | inhibition [3] | inhibition [4] | inhibition [5] | inhibition [6] | inhibition [7] | inhibition [8] | inhibition [9] | inhibition [10] |
| --- | --- | --- | --- | --- | --- | --- | --- | --- | --- | --- |
| COc1ccc2[nH]c3c4[nH]c5ccc(OC)cc5c4c4c(c3c2c1)C(=O)NC4=O | 6.02% | 2.56% | 7.55% | 1.11% | 2.57% | 2.91% | 3.6% | 5.12% | 20.3% | 2.17% |
| Cc1cccc(Nc2ncc(-c3ccccc3)o2)c1 | 4.71% | 1.95% | 5.69% | 1.51% | 7.89% | -1.21% | 11.3% | 1.65% | 4.78% | 1.1% |
| COC(=O)Nc1nc2ccc(Oc3ccc(NC(=O)Nc4cccc(Cl)c4)cc3)cc2[nH]1 | -0.43% | 0.18% | 0.01% | 0.3% | -0.49% | -0.37% | 3.51% | -1.9% | -1.67% | 0.01% |
| CCN(CC)S(=O)(=O)c1ccc(OC)c(Nc2ncc(-c3ccccc3)o2)c1 | -0.01% | 1.62% | 2.74% | 0.99% | 2.21% | 5.19% | 2.95% | 4.15% | 40.3% | 0.64% |
| COc1cc2ncn(-c3cc(OCc4ccccc4C(F)(F)F)c(C(=O)N(C)C)s3)c2cc1OC | -0.96% | 1.04% | 1.39% | 0.01% | -0.22% | -1.98% | -0.75% | -0.32% | 2.04% | 0.46% |
| COc1cc(/C=N/Nc2ncnc3[nH]ncc23)ccc1O | 6.95% | 2.99% | 5.18% | 2.93% | 16.3% | 10.4% | 15.9% | 2.37% | 28.6% | 2.85% |
| O=C(O[C@H]1CN[C@H](C#Cc2cc3ncnc(Nc4ccc(Cc5ccccc5)cc4)c3s2)C1)N1CCOCC1 | -1.05% | 0.77% | 1.9% | 0.05% | 1.12% | -3.24% | -1.41% | 0.36% | -0.46% | 0.27% |
| CC(C)COC(=O)c1ccc2c(c1)/C(=C/Nc1ccc(S(N)(=O)=O)cc1)C(=O)N2 | 90.8% | 24.7% | 66.7% | 49.8% | 79.6% | 21.5% | 68.6% | 19.2% | 72.2% | -0.32% |
| [O-][S+]1CCN(Cc2ccc(-c3ccc4ncnc(Nc5ccc(OCc6cccc(F)c6)c(Cl)c5)c4c3)o2)CC1 | -2.03% | 3.89% | 6.99% | 4% | 3.88% | 0.87% | 3.99% | 1.02% | -0.02% | 1.18% |
| CCNC(=O)O[C@H]1CN[C@H](C#Cc2cc3ncnc(Nc4ccc(OCc5cccc(F)c5)c(Cl)c4)c3s2)C1 | 0.27% | 2.39% | 3.42% | 0.38% | 1.78% | 9.65% | 9.16% | 1.63% | 2.34% | 0.76% |
| CC(=O)Nc1cccc(C#Cc2cncnc2Nc2ccc(OCc3cccc(F)c3)c(Cl)c2)c1 | 0.86% | 1.84% | 1.74% | 0.82% | 0.21% | -0.8% | -0.16% | 2.3% | 1.56% | -0.12% |
| CCOc1ccc2c(-c3ccnc(Nc4cccc(C(F)(F)F)c4)n3)cnn2n1 | 1.6% | 1.35% | 2.43% | 0.66% | 3.67% | -0.78% | 1.85% | 24.2% | 94.3% | 0.68% |
| COc1ccc(-c2cc(-c3c[nH]nc3-c3ccccn3)ccn2)cc1 | 0.46% | 2.18% | 1.82% | 1.02% | 1.41% | 4.13% | -0.9% | 0.77% | 0.26% | 3.07% |
| CCn1c(-c2nonc2N)nc2c(C#CC(C)(C)O)ncc(OC3CCNCC3)c21 | -2.14% | 2.68% | 3.11% | 0.91% | 2.08% | -2.96% | -1.44% | 2.21% | 18% | 0.62% |
| CNC(=O)c1cc(-c2ccc(F)cc2)cc(-c2ccc(S(=O)(=O)N3CCCC3)cc2)c1N | -2.51% | 1.65% | 2.17% | 0.12% | 1.55% | -2.1% | -3.59% | 1.77% | 2.42% | 0.69% |
| CCn1c(-c2nonc2N)nc2ccccc21 | 1.41% | 1.45% | 3.08% | 0.59% | 1.17% | 1.48% | 1.55% | 2.35% | 4.78% | 1.2% |
| NC(=O)c1sc(-n2cnc3ccc(C(F)(F)F)cc32)cc1OCc1ccccc1Br | -2.34% | 1.68% | 2.94% | -0.39% | -0.71% | -0.29% | 1.76% | 3.14% | 27.6% | 2.31% |
